This is a sample that favours compounds with a hit; in the whole collection about 4.6% have one here.
DAX1 inh-1 – DAX1 (NR0B1) inhibition, primary screen; hit rate 1.1% among 370,000; inhibition, % at 6.8 µM; HEK293T StAR-luciferase reporter, SF-1/DAX-1 repression relief;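 active means inhibition above the mean over all tested compounds plus 3 SD, cut at about 3.6% in these data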;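 further: 0% = DAX-1 cells with DMSO and 100% = cells lacking DAX-1 with DMSO; higher inhibition means more luminescence from relief of DAX-1 repression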
hgDAF-12 ag – activates the H. glycines DAF-12 receptor ligand-binding domain | AID 687014 | activation, % at 6.8 µM | hit rate 1.8% among 370,000 | HEK293 GAL4-hgDAF12 UAS-luciferase reporter, agonist luminescence; normalized to butyrate control;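 active means activation above a cutoff set at the mean of all screened compounds plus 3 SD, cut at about 10% in these data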;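 further: 0% = DMSO wells and 100% = sodium butyrate wells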
Wee1 degr inh – blocks degradation of human Wee1 kinase | P30291 | HeLa Luc-Wee1K328M stability, luciferase luminescence; 100% = proteasome inhibitor MG132 effect | reporter increase, % at 5 µM | hit rate 1.2% among 220,000 | AID 1321;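 active means activation above the mean of all tested compounds plus 3 SD, set per screening run, cut at about 8.8% in these data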;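 further: cells exposed to compound for 20 h before luminescence read; 0% = DMSO alone and 100% = MG132 at 30 µM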
hcDAF-12 act – activators of H. contortus DAF-12 nuclear receptor; HEK293 hcDAF-12 lit1-tk-luc reporter, luminescence; 0% DMSO, 100% Δ7-dafachronic acid; activation, % at 6.8 µM; hit rate 1.4% among 370,000; AID 652067;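 active means activation above the mean of all tested compounds plus 3 SD, cut at about 5.5% in these data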;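 further: 100% = response to 3 µM Δ7-dafachronic acid high control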
DAX1 inh-2 – inhibits human nuclear receptor DAX1; P51843; HEK293 Gal4-DAX1 luciferase reporter, luminescence; inhibition, % at 6.75 µM; hit rate 0.99% among 340,000; AID 504766;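 active means inhibition above the mean over all tested compounds plus 3 SD, cut at about 4.2% in these data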;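 further: 0% = DAX1-transfected cells with DMSO and 100% = empty-vector control cells with DMSO; inhibition shows as a rise in luminescence from relieved DAX1 repression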
Target sequence (P51843 207-470 limits assumed): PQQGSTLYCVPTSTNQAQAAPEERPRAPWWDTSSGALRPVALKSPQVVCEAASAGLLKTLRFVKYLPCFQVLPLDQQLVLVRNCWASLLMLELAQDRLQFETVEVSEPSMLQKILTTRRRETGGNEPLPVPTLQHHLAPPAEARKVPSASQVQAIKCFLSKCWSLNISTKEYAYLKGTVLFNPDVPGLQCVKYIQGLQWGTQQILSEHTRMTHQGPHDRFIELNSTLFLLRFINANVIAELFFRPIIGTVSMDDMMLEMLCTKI
ssDAF12 agonist – activates DAF-12 receptor from parasite S. stercoralis; HEK293 ssDAF-12/GRIP1 lit1-tk-luc reporter, luminescence; % of 3 µM dafachronic acid response; activation, % at 6.8 µM; hit rate 1% among 370,000; AID 652126;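 active means activation above the mean over all tested compounds plus 3 SD, cut at about 0.9% in these data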;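 further: 0% = DMSO-only wells and 100% = 3 µM delta7-dafachronic acid wells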
* marks the source's active call; other numbers are inactive results.

CCCN1CC23C=CC(O2)C(C(=O)O)C3C1=O (configuration not stated) was read as DAX1 inh-1 -0.7, hgDAF-12 ag -0.9, Wee1 degr inh 1.6, hcDAF-12 act 1.3, DAX1 inh-2 5.0* and ssDAF12 agonist -0.8.
`O=C(CCCn1c(=O)oc2ccccc21)N1CCc2ccccc2C1` gave DAX1 inh-1 1.0, hgDAF-12 ag 5.4, Wee1 degr inh 1.8, hcDAF-12 act 7.9*, DAX1 inh-2 0.1 and ssDAF12 agonist 0.6.
`CC(=O)[C@@]1(O)Cc2c(O)c3c(c(O)c2[C@H](O[C@H]2C[C@H](N)[C@H](O)[C@H](C)O2)C1)C(=O)c1ccccc1C3=O` gave DAX1 inh-1 -14.1, hgDAF-12 ag -4.7, hcDAF-12 act 4.5 and ssDAF12 agonist 3.6*.
For CCCN(CCC)C(=O)Cn1c2ccccc2c2nc(=O)cc(C)n21 the results were DAX1 inh-1 0.6, hgDAF-12 ag -0.7, Wee1 degr inh 1.5, hcDAF-12 act 4.4, DAX1 inh-2 -0.8 and ssDAF12 agonist 1.1*.
For C[C@@H]1CCCCO[C@H](CN(C)C(=O)c2ccncc2)[C@H](C)CN([C@@H](C)CO)C(=O)c2cc(NC(=O)c3ccccc3)ccc2O1 the results were DAX1 inh-1 0.6, hgDAF-12 ag 1.8, hcDAF-12 act -1.4, DAX1 inh-2 2.0 and ssDAF12 agonist -0.7.
Screening COC(=O)C(Cc1ccccc1)NC(=O)CCNC(=O)c1ccc(Br)cc1 (configuration not stated) returned DAX1 inh-1 -0.1, hgDAF-12 ag -0.3, hcDAF-12 act -0.6, DAX1 inh-2 0.6 and ssDAF12 agonist -1.0.
FC(F)(F)c1cc(N2CCN(Cc3ccccc3)CC2)c2ccccc2n1 was read as DAX1 inh-1 0.0, hgDAF-12 ag -0.8, Wee1 degr inh 10.2*, hcDAF-12 act -0.6, DAX1 inh-2 2.3 and ssDAF12 agonist -0.5.
For Cc1cccc(CN2CCc3c([nH]c4ccccc34)C2C(C)(C)C)n1 (configuration not stated) the results were DAX1 inh-1 -0.3, hgDAF-12 ag 1.3, hcDAF-12 act 1.4, DAX1 inh-2 0.7 and ssDAF12 agonist -0.3.
`CC(=O)Nc1cncc(-c2cccc(C(=O)N3CCOCC3)c2)n1` gave DAX1 inh-1 1.2, hgDAF-12 ag -3.0, hcDAF-12 act -0.5 and ssDAF12 agonist -1.1.
For CC1CCCCC1NC(=O)CSc1nnnn1C (configuration not stated) the results were DAX1 inh-1 -0.2, hgDAF-12 ag -2.2, hcDAF-12 act -1.0, DAX1 inh-2 -1.0 and ssDAF12 agonist -1.2.
Screening COc1ccc(NS(=O)(=O)c2ccc(N3C(=O)CCC3=O)cc2)cc1 returned DAX1 inh-1 -1.1, hgDAF-12 ag -0.6, Wee1 degr inh -1.5, hcDAF-12 act -1.3, DAX1 inh-2 4.7* and ssDAF12 agonist -1.7.
COC(=O)Cc1ccc(NC(=S)N2CCCC(CO)C2)cc1 (configuration not stated) was read as DAX1 inh-1 1.1, hgDAF-12 ag 10.5*, Wee1 degr inh 4.1, hcDAF-12 act 4.5, DAX1 inh-2 -1.7 and ssDAF12 agonist 0.6.
`Cc1ccc(NC(=S)NNC(=O)c2cnccn2)cc1` gave DAX1 inh-1 -0.9, hgDAF-12 ag -0.6, hcDAF-12 act -1.6 and ssDAF12 agonist -1.3.
Screening CC(C)NC(=S)NC(=O)c1ccc(Cl)cc1Cl returned DAX1 inh-1 0.5, hgDAF-12 ag 4.1, Wee1 degr inh 3.1, hcDAF-12 act 5.7*, DAX1 inh-2 -1.0 and ssDAF12 agonist -0.1.
For O=C1NC(c2ccc(Br)cc2)Nc2ccccc21 (configuration not stated) the results were DAX1 inh-1 -0.8, hgDAF-12 ag 9.5, hcDAF-12 act 3.3, DAX1 inh-2 4.0 and ssDAF12 agonist -0.9.
For C=CCn1c(C)cc(C(=O)COC(=O)c2ccc(N)c([N+](=O)[O-])c2)c1C the results were DAX1 inh-1 2.0, hgDAF-12 ag 12.4*, Wee1 degr inh 2.0, hcDAF-12 act 4.9, DAX1 inh-2 3.4 and ssDAF12 agonist -0.2.
COc1ccc(/C=C/C(=O)Nc2cc(C)nn2-c2nc3ccccc3[nH]2)cc1 was read as DAX1 inh-1 -0.2, hgDAF-12 ag 0.8, Wee1 degr inh -1.0, hcDAF-12 act -2.9, DAX1 inh-2 -0.4 and ssDAF12 agonist -1.2.

Screening data from PubChem BioAssay.
